Data on 38 compounds can be found in PubChem BioAssay (NCI).

A short description of test [1]: NCI Yeast Anticancer Drug Screen. Data for the rad50 strain (AID 155).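 Further: 0% = growth of vehicle-only cultures of the same strain.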 The settings on record: S. cerevisiae rad50 strain growth inhibition; at 50.0 µM; stronger effect = higher value. The method, boiled down: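 A DNA repair-deficient yeast mutant serves as the test organism; compound-induced growth inhibition is calculated against vehicle-treated cells.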
The nature of test [2]: NCI Yeast Anticancer Drug Screen. Data for the mec2-1 strain (AID 157). To be noted: S. cerevisiae mec2-1 strain, at 50.0 µM, stronger effect = higher value. The method in brief:
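Readout is yeast growth inhibition, normalised to vehicle-treated controls, in the mec2-1 strain exposed to compound.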

Test [3] can be described thus: NCI Yeast Anticancer Drug Screen. Data for the sgs1 mgt1 strain (AID 161).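 Further: 0% = growth of cultures given vehicle only.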 To be noted: S. cerevisiae sgs1 mgt1 strain, at 50.0 µM, stronger effect = higher value. The method in brief:
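Yeast cells carrying a defined DNA-repair defect were exposed to test compounds. Growth inhibition was measured relative to vehicle-treated controls.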

Test [4] is described as follows: NCI Yeast Anticancer Drug Screen. Data for the cln2 rad14 strain (AID 165).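 Further: 0% = growth equal to vehicle treated cultures.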 The settings on record: S. cerevisiae cln2 rad14 strain, at 50.0 µM, stronger effect = higher value. The method, boiled down: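 Relative to vehicle controls, growth inhibition of compound-treated cln2 rad14 yeast was recorded.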
A short description of test [5]: NCI Yeast Anticancer Drug Screen. Data for the bub3 strain (AID 167). The settings on record: S. cerevisiae bub3 mutant strain, at 50.0 µM, stronger effect = higher value. The method, boiled down: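 Inhibition values come from growth of compound-treated mutant yeast normalised to vehicle-treated controls.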
The nature of test [6]: NCI Yeast Anticancer Drug Screen. Data for the mlh1 rad18 strain (AID 175). To be noted: S. cerevisiae mlh1 rad18 strain growth inhibition; at 50.0 µM; stronger effect = higher value. The method, boiled down:
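Test agents were incubated with a yeast strain of defined genotype (DNA damage repair defect). Inhibition of growth was derived by comparison with vehicle-exposed cultures.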

Each structure is given as a SMILES string. Compounds without any hit were thinned out: in the full panel of roughly 79,000, 15% have a hit. A number with no mark means an inactive call. Calls of active or inactive are those of the source. No stated cut-off is given here; in the data, active means growth inhibition above about 70%; inactive means the rest.

Regarding `Brc1cn2[n+](c1)[B-]n1cc(Br)c[n+]1[B-]2`, the growth inhibition in test [1] is 0.85%; in test [2] it was -4.6%; in test [3] it was -3.6%; in test [4], -7.65%; in test [5], 6.65%; in test [6] it was 12%.

Regarding `COc1ccc2nc(C)c3c(c2c1)C(=O)N(CCC[N+]1([O-])CC[N+]([O-])(CCCN2C(=O)c4c(c5cc(OC)ccc5[n+]([O-])c4C)C2=O)CC1)C3=O` (stereo not drawn), the growth inhibition in test [1] was -0.2%; in test [2] it was -7.8%; in test [3] it was -5.65%; in test [4] it was -35.7%; in test [5], 2.3%; in test [6] it was 26.1%.

On to `NC(=O)c1ccccc1[N+](=O)[O-]`, for which the growth inhibition was 3.75% in test [1]; -7% in test [2]; -16.4% in test [3]; 6.4% in test [4]; -16.1% in test [5]; -6.5% in test [6].

`COC(=O)C1C(C(=O)OC)C(C(=O)OC)C1C(=O)OC` (stereo not drawn): the growth inhibition is 1.6% in test [1]; -0.35% in test [2]; -0.45% in test [3]; 9.5% in test [4]; 1.4% in test [5]; 26.9% in test [6].

With `Cc1cccc(CN(C)C)c1C=C(c1ccccc1)c1ccccc1`, the growth inhibition in test [1] is 11.9%; in test [2], -1%; in test [3], 10.6%; in test [4] it was -0.05%; in test [5], 8.7%; in test [6] it was 33%.

Regarding `CC(/C=N\Nc1ccc([N+](=O)[O-])cc1)=N/N=C(N)N`, the growth inhibition in test [1] is 8.35%; in test [2], -2.9%; in test [3], 9.55%; in test [4], -10.9%; in test [5], 3.1%; in test [6] it was 18.7%.

For `O=C(NCc1cccc2ccccc12)Nc1ccccc1Cl`, the growth inhibition in test [1] was 4.9%; in test [2], 36.1%; in test [3], 10.3%; in test [4] it was -6.55%; in test [5], 27%; in test [6], 30%.

On to `Cc1cccc(NC(=O)Nc2ccccc2Cl)c1C`, for which the growth inhibition in test [1] was 11.2%; in test [2] it was 5.15%; in test [3] it was 0.65%; in test [4], -3.65%; in test [5], -2.3%; in test [6] it was -9.45%.

As to `O=[N+]([O-])c1ccc(/C(=C/c2ccc(Cl)cc2Cl)S(=O)(=O)C(Cl)Cl)o1`, the growth inhibition in test [1] was 98.3% (active); in test [2], 98.8% (active); in test [3] it was 99.1% (active); in test [4] it was 99.1% (active); in test [5], 98.2% (active); in test [6], 98% (active).

As to `CC[C@H]1CN(C)[C@H]2Cc3c([nH]c4ccccc34)C(=O)C[C@H]1C2C(=O)OC` (stereo partly drawn), the growth inhibition is -0.35% in test [1]; -0.95% in test [2]; 6.95% in test [3]; 12.6% in test [4]; -1.65% in test [5]; -35.9% in test [6].

Turning to `CC(=O)Nc1ccc(C(=O)NN2C(=O)CSC2c2ccc([N+](=O)[O-])cc2)cc1` (stereo not drawn), the growth inhibition was -24.1% in test [1]; -39.8% in test [2]; -54.5% in test [3]; -6.3% in test [4]; -24.3% in test [5]; -53.2% in test [6].

With `Cc1cc(N(CCC#N)CCC#N)ccc1/C=C(\NC(=O)/C=C/c1ccccc1)C(=O)N=[N+]=[N-]`, the growth inhibition is -30.4% in test [1]; -31.9% in test [2]; -44.9% in test [3]; -19.4% in test [4]; -21.1% in test [5]; -7.2% in test [6].

With `O=C(O)C1CCN(C(=O)Cc2c3ccccc3cc3ccccc23)CC1`, the growth inhibition in test [1] is 20.9%; in test [2], 3.9%; in test [3], -3.45%; in test [4], -2.5%; in test [5], -6.85%; in test [6] it was 22.7%.

With `Cc1cccc(C(O)c2ccccn2)c1O` (stereo not drawn), the growth inhibition in test [1] was -3.85%; in test [2], -4.45%; in test [3], -6.8%; in test [4] it was -4.45%; in test [5] it was -3.8%; in test [6] it was 3.1%.

With `CCOC(=O)CC(=O)C(=O)OCC`, the growth inhibition is 2.05% in test [1]; -4.75% in test [2]; -4.8% in test [3]; -25.6% in test [4]; -18% in test [5]; -27.2% in test [6].

Take `CCc1ccccc1NC(=O)C1=C(C)NC(C)=C(C(=O)Nc2ccccc2CC)C1c1ccc(NC(C)=O)cc1`: the growth inhibition was -11.1% in test [1]; 19.8% in test [2]; 3.25% in test [3]; 13.6% in test [4]; 11.4% in test [5]; -4.25% in test [6].

Regarding `COc1cc(OC(=O)/C=C2/CCC(=O)O2)c2c(c1)OC1OC(=O)CC21` (stereo not drawn), the growth inhibition in test [1] is 13.6%; in test [2], -4.95%; in test [3], 13.8%; in test [4] it was -3.4%; in test [5], -1.9%; in test [6] it was 15.8%.

Consider `CCc1c(CNc2ccc(C(=O)NC(CC(=O)O)C(=O)O)cc2)ccc2nc(N)nc(N)c12` (stereo not drawn), for which the growth inhibition in test [1] is 5.5%; in test [2], -0.5%; in test [3], 11.9%; in test [4], 2.85%; in test [5], -4%; in test [6], 5.6%.

On to `N#Cc1c(C#N)c(-c2ccco2)n(/N=C/c2ccco2)c1N`, for which the growth inhibition was 4.55% in test [1]; 0.6% in test [2]; -34.5% in test [3]; -6.75% in test [4]; -25.8% in test [5]; -37.4% in test [6].

For `COc1ccc(-c2cc(=O)c3c(O)cc(O)cc3o2)cc1Oc1ccc(-c2cc(=O)c3c(O)cc(O)cc3o2)cc1`, the growth inhibition in test [1] is 15.6%; in test [2], -12.2%; in test [3], -12.3%; in test [4] it was 2.35%; in test [5], -3.7%; in test [6] it was 5.1%.

Take `CCOC(=O)C(NC(=O)c1ccccc1)(Nc1ccc(S(=O)(=O)Nc2ncccn2)cc1)C(F)(F)F` (stereo not drawn): the growth inhibition in test [1] was 1.1%; in test [2], -17.4%; in test [3] it was -16.8%; in test [4] it was -4.55%; in test [5], -12.7%; in test [6], 16.9%.

In the case of `COc1ccc(CC2OCCC3c4ccccc4NC23)cc1OC` (stereo not drawn), the growth inhibition was -3.2% in test [1]; -3.5% in test [2]; 0.7% in test [3]; -10.2% in test [4]; 3% in test [5]; -2.05% in test [6].

Regarding `NC1CC(=O)C(CC2C(=O)CC(N)CC2=O)C(=O)C1` (stereo not drawn), the growth inhibition in test [1] was -1.3%; in test [2] it was 0.05%; in test [3], 3.35%; in test [4] it was -1.8%; in test [5] it was -1.15%; in test [6], -3.65%.

Regarding `CCOC(=O)C(CC)(C(=O)OCC)C(C)C`, the growth inhibition was 15.6% in test [1]; 30.4% in test [2]; -17.9% in test [3]; -28.1% in test [4]; -9.95% in test [5]; -6.8% in test [6].

`O=C1C(O)CCN1C1CCCCC1` (stereo not drawn): the growth inhibition in test [1] is 10.7%; in test [2], -6.95%; in test [3], -0.3%; in test [4] it was -2.85%; in test [5], 4.55%; in test [6], 0.2%.

`CN(c1ccccc1)C1C(=O)N(c2ccccc2)C1/C=C/c1ccccc1` (stereo not drawn): the growth inhibition in test [1] is -8.7%; in test [2], 0.8%; in test [3], 13.3%; in test [4], 29.4%; in test [5], 11.9%; in test [6], 39.1%.

As to `C=CC1CC1(Cl)Cl` (stereo not drawn), the growth inhibition in test [1] is -10.9%; in test [2], 12.8%; in test [3], -4.75%; in test [4], -50.2%; in test [5], 0.5%; in test [6] it was 11.7%.

As for `OC(Cc1ccccc1)CN1CCN(c2ccccc2)CC1` (stereo not drawn), the growth inhibition in test [1] was 10.4%; in test [2] it was 4%; in test [3] it was 8%; in test [4], 17.1%; in test [5], 8.05%; in test [6], 4.05%.

Take `C/C=C(\C)C(=O)OC1C2C(C)C(=O)OC2C(O)C(C)C2C=CC(=O)C21C` (stereo not drawn): the growth inhibition in test [1] is -21.1%; in test [2] it was -23.5%; in test [3], -7.9%; in test [4] it was 9.4%; in test [5], -21.4%; in test [6], 6.5%.

On to `CCOc1ccc(Nc2ccc3c(O)cc(S(=O)(=O)O)cc3c2)cc1`, for which the growth inhibition is 0.9% in test [1]; -7.35% in test [2]; -5.75% in test [3]; -20.4% in test [4]; 38.5% in test [5]; 12.8% in test [6].

Turning to `CCCC(=O)N(CC)CC`, the growth inhibition is 11.2% in test [1]; -8.6% in test [2]; -0.8% in test [3]; -15% in test [4]; 0% in test [5]; -20.9% in test [6].

With `CC(=O)CC(O)(C(F)(F)Cl)C(F)(Cl)Cl` (stereo not drawn), the growth inhibition in test [1] was -35.5%; in test [2], -47.7%; in test [3] it was -42.8%; in test [4] it was 0.2%; in test [5], -30.1%; in test [6], -35.8%.

Turning to `O=C1C(Br)=C(c2ccccc2)C(c2ccccc2)=C1c1ccccc1`, the growth inhibition is 45.6% in test [1]; 25.9% in test [2]; 51% in test [3]; 21.9% in test [4]; 22.7% in test [5]; 55% in test [6].

Turning to `O=c1[nH]c2c(Br)cccc2c2ccccc12`, the growth inhibition in test [1] is 43.1%; in test [2], 3.85%; in test [3], 11.8%; in test [4], -30.9%; in test [5] it was -14.5%; in test [6], 17.5%.

Take `N#CC(C#N)c1c(F)c(F)c(C(F)(F)F)c(F)c1F`: the growth inhibition is 10.4% in test [1]; -4.6% in test [2]; 34.9% in test [3]; -8.95% in test [4]; -9.9% in test [5]; -0.65% in test [6].

In the case of `O=C(Nc1ccc(C(=O)CCl)cc1)Nc1ccc(C(=O)CCl)cc1`, the growth inhibition is 8.65% in test [1]; 14.1% in test [2]; 20.2% in test [3]; 0.35% in test [4]; 12.9% in test [5]; 14.6% in test [6].

As to `CCN(CC)c1ccc(/C=N\N(C)C)cc1`, the growth inhibition in test [1] was 0.2%; in test [2], -13.2%; in test [3] it was -4.8%; in test [4], -48.1%; in test [5], -1.65%; in test [6] it was -6.55%.

Regarding `C=CCc1ccc(OC(=O)Nc2cccc(OC)c2)c(OC)c1`, the growth inhibition in test [1] is 74.5% (active); in test [2] it was 86.8% (active); in test [3], 73.9% (active); in test [4], -7.45%; in test [5] it was 53.9%; in test [6], 68.8%.
